Assay results from ChEMBL document CHEMBL4513216, “Probing the Open Global Health Chemical Diversity Library for Multistage-Active Starting Points for Next-Generation Antimalarials” (ACS Infect Dis, 2020).
Out of some 65,000 compounds screened, about 2,100 (3.2%) showed an effect of 50% or more. The median lay at about -52%. This is one part of a sample in which strong results are shown more often than they occur.

tested on: Plasmodium falciparum; assay: Screen against P. falciparum Asexual Blood Stage (ABS), at 5uM; format: functional, Dd2; details: tested at 5 uM

Structure (SMILES) | INHIBITION
CNS(=O)(=O)CCCN1CCCC1c1noc(C)n1 (stereo not drawn) | -104%
CN1CCc2cc(C(CNS(=O)(=O)c3cccs3)N3CCCC3)ccc21 (stereo not drawn) | 15.5%
c1c(CN2CCCC2)nc2n1CCN(C1CCOCC1)C2 | -103%
CC(C(=O)N1CCN(Cc2ccc(C#N)cc2)CC1)n1ccnc1 (stereo not drawn) | -162%
CC(=O)N(C)Cc1ccccc1NC(=O)N(C)CCc1cccs1 | -28.3%
Oc1ccc(Cl)cc1CNCc1ccccc1C(F)(F)F | 64.5%
CC(Cn1cccn1)NCc1cnc(N2CCCC2)nc1 (stereo not drawn) | -141%
CN(C)c1ccc(NC(=O)NCC2CCOC2)cn1 (stereo not drawn) | 33.3%
Fc1ccc(CNCC2OCCc3cn(CC4CC4)nc32)cc1 (stereo not drawn) | 68.9%
Cc1nn(C)c2c(=O)n(C(C)C)c(NCCc3ccccc3)nc12 | 13.9%
CC(=O)N(Cc1ncc(C(C)C)o1)C1CCN(Cc2cc(C)on2)C1 (stereo not drawn) | -83.8%
NCCC1CN(c2nc(-c3ccccc3)nc3c2CCNC3)CCO1 (stereo not drawn) | 66.1%
CN(C)CCN(Cc1ccc(C(F)(F)F)cc1)C(=O)c1cc[nH]n1 | 35.8%
Cc1cccc(-c2nccnc2C2CCCN(C)C2)c1 (stereo not drawn) | -10.8%
CC(C1CCN(Cc2cccc(OC(F)F)c2)CC1)N1CCOCC1 (stereo not drawn) | 68.3%
COc1cc(CNCc2ccnc(N3CCCCC3)c2)cc(OC)c1 | 61.4%
Cc1ccc(-c2noc(CN3CCC(N4CCNC4=O)CC3)n2)cc1 | -63.1%
CC(NC(=O)NCCCn1cncn1)c1ccc(F)cc1 (stereo not drawn) | 20.8%
c1cc(CN2CCCC2)cc(-n2ccnc2-c2ccncc2)c1 | 6.67%
CN(C(=O)Nc1ccncc1)C1CCN(c2ccccc2)C1=O (stereo not drawn) | 51%
COc1ccccc1OC1CN(C(=O)C(c2ccc(F)cc2)N(C)C)C1 (stereo not drawn) | 3.3%
CCc1nnc2n1CC(CNCC1CCCC1)CC2 (stereo not drawn) | -108%
CC[C@@H](C)[C@@H](N)C(=O)Nc1cccc(-c2cnc(N(C)C)nc2)c1 | -60.2%
CCCc1cncnc1N1CCC2(CCC(=O)N(CCCO)C2)CC1 | -6.89%
O=C(c1cscn1)N1CCC[C@]2(C[C@H](OCC3CC3)CO2)C1 | -132%
O=C1CC(NCc2ncc[nH]2)CN1CCc1cccc(Cl)c1 (stereo not drawn) | -17.4%

Structure (SMILES) | INHIBITION
Cc1ccc(CN2CCC3(CC2)C(c2ccccc2)CC(=O)N3C)o1 (stereo not drawn) | 17.1%
CN1CCCN(c2nc3c(cnn3C(C)(C)C)c(=O)[nH]2)CC1 | -12.6%
COc1cc(N2C[C@H]3CCC[C@@H](CN4CCCC4)[C@H]3C2)ncn1 | -13.2%
CCOCC(=O)N1C[C@@H]2COC[C@]2(c2nc(C)no2)C1 | -63.5%
CCC(C)NC(=O)NCCC(=O)N1CCN(c2ccccn2)CC1 (stereo not drawn) | -15.2%
O=C(CCCOc1ccccc1F)NCCCC(=O)Nc1cn[nH]c1 | -97.2%
COc1c(F)cc(-c2cccc3c2OC(CN)C3)cc1F (stereo not drawn) | 35.4%
c1ccc2c(c1)CN(c1ncnc3sc4c(c13)CCNC4)CCO2 | -26.7%
Cc1ccc(N2CC3(COCCN(Cc4ccccn4)C3)OCC2=O)s1 (stereo not drawn) | -89.9%
Cc1nc(N)ncc1C(=O)N1CCCC(CCc2ccc(F)cc2)C1 (stereo not drawn) | 38%
O=C(c1ccc(Cl)cc1)N1CCC(N2CCNC2=O)CC1 | -169%
CN(C)C[C@@H]1CN(Cc2ccccc2C#N)C[C@@H]1CO | -47.7%
O=C(C1=COCCO1)N1CC(Oc2nc3c(C(F)(F)F)cccc3s2)C1 | -41.7%
CC(c1nc(-c2ccccc2)no1)N1CCc2c(ncn2C2CC2)C1 (stereo not drawn) | -19.5%
COc1c(CNCc2ccnc(N3CCCCC3)c2)c(C)nn1C | -15.8%
Fc1cccc(-n2cc(CN3CCCCC3CCn3ccnc3)cn2)c1 (stereo not drawn) | 68.9%
Fc1ccc(CN2CCCC3(COCCN(Cc4c[nH]nn4)C3)C2)cc1 (stereo not drawn) | 61.7%
c1cnnc(N2CCCC2CNCCc2cccs2)c1 (stereo not drawn) | 40%
CC1CCc2nn(CCNC(=O)Cc3ccc(F)cc3)c(=O)cc2C1 (stereo not drawn) | -65.3%
Cc1ccc(CNC2CCCc3c2cnn3Cc2ccccc2)s1 (stereo not drawn) | 16.3%
CN(C)C(=O)N1CCC(C2C(=O)Nc3ccccc32)CC1 (stereo not drawn) | 60%
COc1ccc2[nH]cc(-c3ccnc(N4CCC(C)CC4)n3)c2c1 | -172%
Cc1noc(-c2ccnc(Oc3ccc(CN4CCCC4)cc3F)c2)n1 | -38.8%
COCCNc1cccc(C2CCCN2)n1 (stereo not drawn) | -86.4%
CNS(=O)(=O)c1cccc(C(C)NCc2ccc(C)o2)c1 (stereo not drawn) | 23.3%
Cc1cc(CN2CCC(CNS(=O)(=O)c3c(C)noc3C)CC2)c(C)o1 | 28.4%

Structure (SMILES) | INHIBITION
Cc1ccccc1C(C(=O)NCCSC(C)C)N(C)C (stereo not drawn) | 50.3%
COCc1ccc(C(=O)N2CCC(c3cc4nccnc4[nH]3)CC2)cc1 | -69.8%
c1cnc(N2CC[C@@H](N3CCOCC3)[C@@H]2Cc2ccncc2)nc1 | -78%
c1ccc2c(c1)nnn2CCCNC1CCOC2(CCOCC2)C1 (stereo not drawn) | -4.37%
CC(=O)c1cccc(OCC(=O)NS(=O)(=O)c2ccc(Br)s2)c1 | -85.3%
COC(=O)c1cc(C(=O)N2CCC(C)CC2)n(-c2ccccc2)n1 | 43.3%
O=C1[C@H]2CN(c3ncccn3)C[C@H]2CN1CC1CC1 | -51.9%
COC(=O)c1cccnc1N1CCC(Oc2cccc(F)c2)CC1 | -23.9%
COCCN1CCCC1c1cccc2c1OCCO2 (stereo not drawn) | -0.537%
Cc1ccc(NC2CCN(C(=O)c3ccc(Cl)o3)CC2)nn1 | -6.11%
CC(C)N1CCC(CNCc2c[nH]nc2C(C)(C)C)C1 (stereo not drawn) | -90.2%
O=C(COc1coc(CN2CCOCC2)cc1=O)Nc1ccc(Cl)cc1 | -117%
CCC[C@@H]1CN(C(=O)c2ccccc2-c2ncc[nH]2)C[C@H]1N(C)C | -80.9%
NC(=O)C1CCN(C(=O)NC2CCN(CC3CCCC3)C2)CC1 (stereo not drawn) | -53.5%
CN(C)CCN1CCCC12CCCN(Cc1ccoc1)C2 (stereo not drawn) | 68.1%
N#Cc1ccc(N2CCCC3(CCC(=O)N3CC3CC3)CC2)nc1 (stereo not drawn) | -26.4%
Cn1c(CCC(=O)N2CCCC3(CC2)CNC(=O)O3)nc2cccnc21 (stereo not drawn) | -38.1%
COc1ccc(C2CCCCCN2CCCNS(C)(=O)=O)cc1 (stereo not drawn) | 59.3%
COc1ccc2[nH]c3c(c2c1)CN(c1cc(NCCO)nc(N)n1)CC3 | -52.4%
N#CCCN(C(=O)CN1CCCC1c1ccccc1Cl)c1ccccc1 (stereo not drawn) | 40.4%
Cc1noc(C)c1CN1Cc2cnn(C)c2C(COCC2CC2)C1 (stereo not drawn) | -81.3%
CN(C)C1(CNC(=O)Cc2ccc(F)cc2)CCOCC1 | 0.427%
Cc1cc(CN(C)C(C(=O)O)c2ccc(C(C)(C)C)cc2)on1 (stereo not drawn) | -96.1%
CCC[C@H]1CN(S(=O)(=O)c2ccc(-c3c(C)noc3C)s2)C[C@@H]1N | 72.8%
CC(C)n1c(=O)c2ccccc2n(CCCN(C)C)c1=O | 59.5%
CN1[C@H](Cn2cncn2)C[C@@H]2CN(Cc3ccsc3)CC[C@@H]21 | 38.2%

Structure (SMILES) | INHIBITION
CC(C)c1nc(C2CCCN(Cc3nnc(C4CC4)o3)C2)no1 (stereo not drawn) | -52.6%
COc1ccc(CN2CCCC(Nc3cccc(F)c3)C2)cc1O (stereo not drawn) | 63.3%
Cc1nc(CC(=O)N2CCn3c(nnc3C(C)C)C2)cs1 | 51.5%
CCc1ccc(S(=O)(=O)N2Cc3c(CN(C)C)nn(C)c3C2)cc1 | 63.9%
CC1CCCCN1C(=O)CCc1nnc(-c2ccccc2)o1 (stereo not drawn) | -26.9%
CC1CCN(CC2(O)CCCN(Cc3cccc(F)c3F)C2=O)CC1 (stereo not drawn) | -71.6%
CCOCC1c2c(cnn2C)CCN1C(=O)c1ccncn1 (stereo not drawn) | -224%
Cc1cc(=O)n2nc(Oc3cccc(C(N)=O)c3)sc2n1 | -166%
CS(=O)(=O)N1C[C@H]2CC[C@@H](C1)N(C/C=C/c1ccc(F)cc1)C2 | -43.1%
CC1CN(C)CCN1C(=O)c1ccn(-c2cccc(F)c2)n1 (stereo not drawn) | -38.4%
CO[C@@H]1CN(c2ccccc2)S(=O)(=O)[C@@]12CCN(Cc1ccccc1)C2 | -32.5%
Cc1cc(CN2CCCC2Cn2cncn2)no1 (stereo not drawn) | -174%
O=C(CC1COCCN1S(=O)(=O)c1ccccc1)NCc1ccccn1 (stereo not drawn) | -170%
CC(C)COCCNC1CCN(c2ccccn2)CC1 | 61.2%
c1ccc(-c2cc(CNCCCN3CCCCC3)c3nnnn3c2)cc1 | 65.4%
Cn1ccc(CN2CCCC23CCN(Cc2ccccc2F)CC3)n1 | 0.737%
Cc1cccc(Nc2ccc(C3CCN(Cc4ncc[nH]4)CC3)nc2)n1 | 51.8%
CCN1C(=O)CCCC12CCCN(C(=O)c1ccncc1F)C2 (stereo not drawn) | -46.7%
COCCCNc1ncc(-c2cccc(F)c2)c(-c2nccn2C)n1 | -138%
COc1cc(C)sc1C(=O)NCCNc1ccccc1 | 18.7%
CCOCC(=O)N1CCC(C2CCN(Cc3ccc(Cl)cc3)C2)CC1 (stereo not drawn) | 0.245%
CC(C)(CNc1c(C#N)cnc2ccc(Cl)cc12)C(N)=O | 11.4%
Cn1cnc2c1CCN(CC(O)c1ccc3c(c1)OCCO3)C2 (stereo not drawn) | -106%
O=C1NCCN1C1CCN(Cc2coc(-c3ccc(F)cc3)n2)CC1 | -71.8%
Cc1ccccc1OCC1CCCN(c2cc(N)nc(N)n2)C1 (stereo not drawn) | 44.5%
